Records with an inconclusive call do not appear. Activity calls are given as the source filed them. The call rests on the fitted dose curve; in most records, active means well fitted inhibition curve with a large enough effect; inconclusive means small, poorly fitted or top-dose-only effect; inactive means flat fitted curve, though single readings scatter.
Legend:
CRL-7250 = normal cell line; assay: Cytotoxic Profiling of Annotated Libraries Using Quantitative High-Throughput Screening (AID 1296008); settings: Five cell lines viability, CellTiter-Glo ATP luminescence, 48-72 h; max response: active compounds read low; on max response: on the % scale 0 is the no-effect control and ±100 the full control effect
Method in brief: (§1)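 Cells exposed to compounds for 48 or 72 hr at 37 degrees Celsius. Viability read as ATP-coupled luminescence with CellTiter-Glo after 10 min at room temperature.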

HEK293 = assay: as above; settings: Five cell lines viability, CellTiter-Glo ATP luminescence, 48-72 h; max response: active compounds read low
Method in brief: as §1

HaCat [1] = assay: as above; settings: Five cell lines viability, CellTiter-Glo ATP luminescence, 48-72 h; max response: active compounds read low
Method in brief: as §1

KB-3-1 = assay: as above; settings: Five cell lines viability, CellTiter-Glo ATP luminescence, 48-72 h; max response: active compounds read low
Method in brief: as §1

NIH3T3 = assay: as above; settings: Five cell lines viability, CellTiter-Glo ATP luminescence, 48-72 h; max response: active compounds read low
Method in brief: as §1

HACAT [2] = assay: qHTS assay to identify novel small-molecules to repurpose for Merkel cell carcinoma treatment (AID 1296009); settings: MCC and control cell lines, CellTiter-Glo viability, 72 h; at 44.8 µM (top of the series) unless noted
Method in brief: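 CellTiter-Glo luminescence after 72 hr compound exposure at 37 degree celsius gave cell viability. Libraries NPC and MIPE were run as 8- and 11-point dose responses; RLUs normalized to DMSO (negative) and no-cell (cytotoxicity) controls.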

Measured: max response
Further: nearly all actives have a fitted effect of over 60% in size.

C[C@@]1(C(=O)O)CCC[C@@]2(C)C3=CC[C@H]4C[C@@]3(CC[C@H]12)CC4(O)CO (some centres undefined)
inactive: CRL-7250 -19% | HEK293 4.94% | HaCat [1] | KB-3-1 | NIH3T3 | HACAT [2]

O=C(C1OC1/C=C/c1ccc2c(c1)OCO2)N1CCCCC1 (centres undefined)
inactive: CRL-7250 3.99% | HEK293 -7.74% | HaCat [1] | KB-3-1 5.97% | NIH3T3 -1.01% | HACAT [2]

CC(=O)OC1CC(C(C)(C)O)OC2CCC3(C)OC4=C(C(=O)C=C5C(C)C(OC(C)=O)C6(C)C(C)OC546)C(O)C3C12C (centres undefined)
inactive: CRL-7250 | HEK293 -23.5% | HaCat [1] | KB-3-1 5.34% | NIH3T3 1.94% | HACAT [2] inactive [at 17.4 µM]

COC(=O)C1=CO[C@@H](O[C@@H]2O[C@H](CO)[C@@H](O)[C@H](O)[C@H]2O)/C(=C\CO)[C@@H]1CC(=O)OCCc1ccc(O)cc1
inactive: CRL-7250 0.106% | HEK293 2.34% | HaCat [1] | KB-3-1 | NIH3T3 | HACAT [2] inactive [at 17.4 µM]

CC(NC(=O)c1ccccc1N)C(=O)O (centres undefined)
inactive: CRL-7250 2.02% | HEK293 4.67% | HaCat [1] | KB-3-1 9.06% | NIH3T3 0.106% | HACAT [2]

CC1=C2CC(=O)C(C)CC/C=C(\C)CC2OC1=O (centres undefined)
inactive: CRL-7250 | HEK293 -1.49% | HaCat [1] | KB-3-1 1.48% | NIH3T3 2.98% | HACAT [2]

COC(=O)[C@H](c1ccccc1Cl)N1CCC2SC(=O)C=C2C1 (some centres undefined)
inactive: CRL-7250 -4.86% | HEK293 -11.7% | HaCat [1] | KB-3-1 7.5% | NIH3T3 -12.1% | HACAT [2]

O=C(O)c1cccc(C(=O)CCC2OC(n3cnc4c(=O)[nH]cnc43)C(O)C2O)c1 (centres undefined)
inactive: CRL-7250 | HEK293 -2.52% | HaCat [1] | KB-3-1 3.59% | NIH3T3 | HACAT [2] inactive [at 17.4 µM]

CC1=CC(=O)CC(C)(C)[C@@]1(O)/C=C/C(C)O[C@@H]1O[C@H](CO)[C@@H](O)[C@H](O)[C@H]1O (some centres undefined)
inactive: CRL-7250 -4.8% | HEK293 -13.1% | HaCat [1] | KB-3-1 | NIH3T3 | HACAT [2] inactive [at 17.4 µM]

CC1OC(OC2C(OC3C(O[C@H]4CC[C@@]5(C)C(CC[C@]6(C)C5C(=O)CC5=C7CC(C)(C)CC(O)[C@]7(C)CC[C@]56C)C4(C)C)OC(C(=O)O)C(O)C3O)OCC(O)C2O)C(O)C(O)C1O (some centres undefined)
inactive: CRL-7250 0.224% | HEK293 2.58% | HaCat [1] | KB-3-1 | NIH3T3 -0.899% | HACAT [2] inactive [at 9.27 µM]

CCCCOc1nc(N)c2c(n1)N(Cc1cccc(CN3CCCC3)c1)CC(=O)N2
inactive: CRL-7250 | HEK293 -3.01% | HaCat [1] | KB-3-1 -3.08% | NIH3T3 | HACAT [2]

C[C@@H]1O[C@@H](O[C@H]2[C@@H]3C=CO[C@@H](O[C@@H]4O[C@H](CO)[C@@H](O)[C@H](O)[C@H]4O)[C@@H]3[C@@]3(CO)O[C@@H]23)[C@H](O)[C@H](OC(=O)/C=C/c2ccc(O)cc2)[C@H]1OC(=O)/C=C/c1ccc(O)cc1
inactive: CRL-7250 4.25% | HEK293 -0.28% | HaCat [1] | KB-3-1 2.65% | NIH3T3 -10.1% | HACAT [2] inactive [at 17.4 µM]

CC1(C)CCC2(C(=O)O)CCC3(C)C(=CCC4C5(C)CCC(O)C(C)(CO)C5C(O)CC43C)C2C1 (centres undefined)
inactive: CRL-7250 -7.98% | HEK293 4.6% | HaCat [1] | KB-3-1 4.19% | NIH3T3 | HACAT [2] inactive [at 17.4 µM]

CC1CCC2(C(=O)OC3OC(CO)C(O)C(O)C3O)CCC3(C)C(=CCC4C5(C)CCC(O)C(C)(CO)C5CCC43C)C2C1(C)O (centres undefined)
inactive: CRL-7250 | HEK293 -1.85% | HaCat [1] | KB-3-1 | NIH3T3 | HACAT [2] inactive [at 17.4 µM]

COc1c2ccoc2nc2c(OC)c(O[C@@H]3O[C@@H](C)[C@H](O)[C@@H](O[C@@H]4O[C@H](CO)[C@@H](O)[C@H](O)[C@H]4O)[C@H]3OC(C)=O)ccc12
inactive: CRL-7250 0.0337% | HEK293 -0.274% | HaCat [1] | KB-3-1 9.99% | NIH3T3 -1.67% | HACAT [2] inactive [at 17.4 µM]

C[C@H]1CCN2C[C@]34C[C@@]5(C(=O)Nc6c5ccc5c6OC=CC(C)(C)O5)C(C)(C)C3C[C@]12C(=O)N4C (some centres undefined)
inactive: CRL-7250 | HEK293 -13.2% | HaCat [1] | KB-3-1 -2.39% | NIH3T3 3.63% | HACAT [2] inactive [at 17.4 µM]

CC(C)CC(=O)O[C@@H]1O[C@H](CO)[C@@H](O[C@H]2O[C@H](C)[C@@H](N[C@H]3C=C(CO)[C@@H](O[C@H]4O[C@H](CO)[C@@H](O[C@H]5O[C@H](CO)[C@@H](O[C@H]6O[C@H](CO)[C@@H](O)[C@H](O)[C@H]6O)[C@H](O)[C@H]5O)[C@H](O)[C@H]4O)[C@H](O)[C@H]3O)[C@H](O)[C@H]2O)[C@H](O)[C@H]1O
inactive: CRL-7250 1.09% | HEK293 -7.41% | HaCat [1] | KB-3-1 | NIH3T3 -2.08% | HACAT [2] inactive [at 9.27 µM]

COc1ccc(/C=C/C(N)=O)cc1OC
inactive: CRL-7250 | HEK293 3.65% | HaCat [1] | KB-3-1 | NIH3T3 3.68% | HACAT [2]

COc1ccc(Oc2c(Cl)cnn(C3c4ccccc4-c4ccccc43)c2=O)cc1
inactive: CRL-7250 -3.95% | HEK293 -2.77% | HaCat [1] | KB-3-1 -2.29% | NIH3T3 | HACAT [2]

Reference: PubChem BioAssay (NCATS)
